Values joined by “and” are separate entries in the source; they are usually repeats but may differ in a detail not shown here. Equal entries are not always repeated. The campaign covered roughly 5,500 compounds. About 2,000 (36%) were called active. Inconclusive results (about 18%) are left out. Rule as the data show it: active = normalized growth mostly below about 0.91 (no sharp cut-off); inconclusive = no clear call, values can overlap the other calls; inactive = mostly above about 0.92. The list shows a part of the results.
Assay: chemical genetic growth profiling, strain panel (AID 1159580);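 also: tested at 20 µM; growth read once vehicle control cultures reached saturation at 30 °C; 1 = growth at the plate median or of vehicle wells; lower values mean less growth of the strain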
Conditions: S. cerevisiae deletion strains, growth OD

Measured: normalized growth

CN1CCC[C@H]1c1cccnc1
inactive: locus YAL013W, strain DEP1, stronger effect = lower value 0.998 | locus YAL021C, strain ccr4, stronger effect = lower value 1.02 | locus YAL026C, strain drs2, stronger effect = lower value 1.03 | locus YAL030W, strain snc1, stronger effect = lower value 1.02 | locus YBL061C, strain skt5, stronger effect = lower value 1.03 | locus YBR009C, strain hhf1, stronger effect = lower value 1.02 | locus YBR021W, strain FUR4, stronger effect = lower value 0.968 | locus YBR023C, strain chs3, stronger effect = lower value 1.05 | locus YBR171W, strain sec66, stronger effect = lower value 1.05 | locus YBR229C, strain ROT2, stronger effect = lower value 0.992 | locus YBR231C, strain swc5, stronger effect = lower value 1.02 | locus YBR279W, strain paf1, stronger effect = lower value 1.02 | locus YCL011C, strain gbp2, stronger effect = lower value 1.03 | locus YCL016C, strain dcc1, stronger effect = lower value 1.03 | locus YCL029C, strain bik1, stronger effect = lower value 0.995 | locus YCL061C, strain MRC1, stronger effect = lower value 1 | locus YCL069W, strain vba3, stronger effect = lower value 1.04 | locus YCR088W, strain abp1, stronger effect = lower value 1.02 | locus YDL005C, strain med2, stronger effect = lower value 1.03 | locus YDL035C, strain GPR1, stronger effect = lower value 1.01 | locus YDL040C, strain nat1, stronger effect = lower value 1.02 | locus YDL074C, strain BRE1, stronger effect = lower value 1.03 | locus YDL101C, strain DUN1, stronger effect = lower value 0.994 | locus YDL134C, strain PPH21, stronger effect = lower value 0.994 | locus YDL185W, strain tfp1, stronger effect = lower value 0.983 | locus YDL192W, strain arf1, stronger effect = lower value 0.997 | locus YDR001C, strain nth1, stronger effect = lower value 1.03 | locus YDR069C, strain doa4, stronger effect = lower value 1.02 | locus YDR101C, strain arx1, stronger effect = lower value 1 | locus YDR137W, strain rgp1, stronger effect = lower value 1.05 | locus YDR150W, strain NUM1, stronger effect = lower value 0.999 | locus YDR159W, strain sac3, stronger effect = lower value 1 | locus YDR162C, strain NBP2, stronger effect = lower value 1.03 | locus YDR195W, strain ref2 1.02 | locus YDR297W, strain sur2, stronger effect = lower value 1.02 | locus YDR318W, strain mcm21, stronger effect = lower value 0.983 | locus YDR334W, strain swr1, stronger effect = lower value 1.03 | locus YDR335W, strain msn5, stronger effect = lower value 1.03 | locus YDR388W, stronger effect = lower value 0.996 | locus YDR392W, strain spt3, stronger effect = lower value 0.964 | locus YDR502C, strain sam2, stronger effect = lower value 1 | locus YEL003W, strain gim4, stronger effect = lower value 1.02 | locus YEL037C, strain rad23, stronger effect = lower value 1.03 | locus YEL061C, strain CIN8 (second series), stronger effect = lower value 1.03 | locus YEL061C, strain CIN8, stronger effect = lower value 0.993 | locus YER015W, strain faa2, stronger effect = lower value 1.03 | locus YER016W, strain bim1, stronger effect = lower value 1.02 | locus YER110C, stronger effect = lower value 0.985 | locus YER111C, strain swi4, stronger effect = lower value 1.04 | locus YER155C, strain BEM2 (second series), stronger effect = lower value 0.991 | locus YER155C, strain BEM2, stronger effect = lower value 0.992 | locus YER167W, strain BCK2, stronger effect = lower value 0.98 | locus YFR010W, strain ubp6, stronger effect = lower value 1.03 | locus YGL078C, strain dbp3, stronger effect = lower value 0.994 | locus YGL086W, strain mad1, stronger effect = lower value 0.969 | locus YGL167C, strain pmr1, stronger effect = lower value 1.04 | locus YGL173C, strain kem1, stronger effect = lower value 1.03 | locus YGL227W, strain vid30, stronger effect = lower value 1.04 | locus YGL240W, strain doc1, stronger effect = lower value 1 | locus YGL248W, strain PDE1, stronger effect = lower value 0.985 | locus YGL253W, strain hxk2, stronger effect = lower value 1.04 | locus YGR078C, strain PAC10, stronger effect = lower value 1.04 | locus YGR135W, strain pre9, stronger effect = lower value 1 | locus YGR229C, strain SMI1, stronger effect = lower value 1.02 | locus YGR252W, strain gcn5, stronger effect = lower value 0.949 | locus YHR013C, strain ard1, stronger effect = lower value 1.06 | locus YHR027C, strain rpn1, stronger effect = lower value 1.03 | locus YHR030C, strain SLT2, stronger effect = lower value 0.991 and 0.959 | locus YHR079C, strain IRE1 (second series), stronger effect = lower value 0.996 | locus YHR079C, strain IRE1, stronger effect = lower value 1.03 | locus YHR094C, strain hxt1, stronger effect = lower value 0.989 | locus YHR129C, strain ARP1, stronger effect = lower value 0.99 | locus YHR142W, strain chs7, stronger effect = lower value 1.06 | locus YHR200W, strain rpn10, stronger effect = lower value 0.981 | locus YIL066C, strain RNR3, stronger effect = lower value 0.985 | locus YIL073C, strain SPO22, stronger effect = lower value 0.968 | locus YIL125W, strain kgd1, stronger effect = lower value 0.997 | locus YIR030C, strain dcg1, stronger effect = lower value 0.995 | locus YJL092W, strain hpr5, stronger effect = lower value 1.02 | locus YJL095W, strain BCK1 (second series), stronger effect = lower value 1.02 | locus YJL095W, strain BCK1, stronger effect = lower value 1.01 and 0.947 | locus YJL115W, strain asf1, stronger effect = lower value 1.02 | locus YJL129C, strain trk1, stronger effect = lower value 1.07 | locus YJL134W, strain LCB3, stronger effect = lower value 0.989 | locus YJL154C, strain vps35, stronger effect = lower value 1.02 | locus YJL164C, strain tpk1, stronger effect = lower value 1.02 | locus YJL166W, strain qcr8, stronger effect = lower value 1.03 | locus YJL168C, strain set2, stronger effect = lower value 0.994 | locus YJL187C, strain SWE1 (second series), stronger effect = lower value 0.997 | locus YJL187C, strain SWE1, stronger effect = lower value 1.02 | locus YJR043C, strain POL32, stronger effect = lower value 0.995 | locus YJR066W, strain TOR1, stronger effect = lower value 0.943

From PubChem BioAssay AID1159580 (chemical genetic matrix, 2015)
